B1: Caulobacter ParB omega fusion; a variant is named by its letters at X, in order, B8GW30 (parent)
chain: MESVVVGEPGMSEGRRGLGRGLSALLGEVDAAPAQAPGEQLGGSREAPIEILQRNPDQPRRTFREEDLEDLSNSIREKGVLQPILVRPSPDTAGEYQIVAGERAWRAAQRAGLKTVPIMVRELDDLAVLEIGIIENVQRADLNVLEEALSYKVLMEKFERTQENIAQTIGKSXSHVANXMRLLXLPDEVQSYLVSGELTAXHARAIAAAADPVALAKQIIEGGLSVRETEALARKAPNLSAGKSKGGRPPRVKDTDTQALESDLSSVLGLDVSIDHRGSTGTLTITYATLEQLDDLCNRLTRGI

The full ranking holds about 81,000 sequences; the median of “one-hybrid fitness for binding parS DNA” is about -0.17, and the highest 2% start at about 0.51. Many of the other results were omitted from the sample, so the highest values are more common in it than they were.

The source of these data is a collection of fitness landscapes (doi:10.1016/j.celrep.2020.107928).

The variants in this experiment derive from B1. Put plainly: one-hybrid fitness for binding parS DNA (scaled: cognate 1, non-cognate 0); higher = stronger binding. The following applies: with parS DNA site. An outline of the steps:
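Pre- and post-selection plasmids were Illumina-sequenced, three replicate libraries were pooled, and any variant with under 10 reads was removed. The libraries were Caulobacter ParB with four specificity codons randomised, selected in E. coli USO through a HIS3 reporter whose site is 19 bp from the promoter. Cells grew 48 hours at 37°C on M9 without histidine, with 0.1 mM IPTG and 5 mM 3-AT. Fitness is the log change in variant-to-wild-type read ratio, rescaled against cognate and non-cognate.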
For LPLM, the “one-hybrid fitness for binding parS DNA” value is not above 0.2.
With WSVC the figure was not above 0.2.
With AQMM the figure was not above 0.2; with DELW, not above 0.2.
On to QKSV, for which the “one-hybrid fitness for binding parS DNA” value is not above 0.2.
With HVTI the figure was not above 0.2; with GLLA, not above 0.2; with RINN, 0.469.
Consider RIDT, for which the “one-hybrid fitness for binding parS DNA” value came to 0.725.
For RIDF the value was 0.257; for RISQ, not above 0.2.
Consider RIDR, for which the “one-hybrid fitness for binding parS DNA” value is not above 0.2.
Consider RIST, for which the “one-hybrid fitness for binding parS DNA” value turned out to be 0.929.
For RISF the value was 0.21.
For RIYD the value was not above 0.2; for RIYP, 0.203.
With RINT the figure was 0.914; with RINP, not above 0.2; with RIYT, 0.926.
In the case of NRPF, the “one-hybrid fitness for binding parS DNA” value was not above 0.2.
With CRDC the figure was not above 0.2.
QFLC: the “one-hybrid fitness for binding parS DNA” value is not above 0.2.
With PTYG the figure was not above 0.2.
With RARL the figure was not above 0.2; with GSHT, not above 0.2.
For MNLG the value was not above 0.2.
With RIRK, the “one-hybrid fitness for binding parS DNA” value is not above 0.2.
Take RIRT: the “one-hybrid fitness for binding parS DNA” value was 0.848.
As to RIRR, the “one-hybrid fitness for binding parS DNA” value is not above 0.2.
WPQC: the “one-hybrid fitness for binding parS DNA” value stood at 0.245.
For SGVD the value was not above 0.2.
On to RIAS, for which the “one-hybrid fitness for binding parS DNA” value is 1.04.
For RIFD the value was not above 0.2; for RIAD, 0.212; for RIAN, 0.432.
Take RIFP: the “one-hybrid fitness for binding parS DNA” value was determined as 0.206.
On to RIFS, for which the “one-hybrid fitness for binding parS DNA” value stood at 0.995.
As to VTEW, the “one-hybrid fitness for binding parS DNA” value was not above 0.2.
With YCGR the figure was not above 0.2; with AFAS, not above 0.2.
For ARMN the value was not above 0.2; for VELC, not above 0.2; for RNDY, 0.256.
For RNDC the value was 0.617; for RNNM, 0.28.
Take RNNK: the “one-hybrid fitness for binding parS DNA” value is not above 0.2.
Regarding RNDD, the “one-hybrid fitness for binding parS DNA” value was not above 0.2.
With RNNC the figure was 0.869.
For the variant RLSF, the “one-hybrid fitness for binding parS DNA” value is 0.246.
For RLSQ the value was not above 0.2.
With RLSG the figure was 1.01.
For RFSG the value was 0.97; for RMSG, 1.02.
Turning to RKSK, the “one-hybrid fitness for binding parS DNA” value was not above 0.2.
In the case of RKSG, the “one-hybrid fitness for binding parS DNA” value was determined as 0.928.
For the variant NFSG, the “one-hybrid fitness for binding parS DNA” value is not above 0.2.
Take RMSK: the “one-hybrid fitness for binding parS DNA” value is not above 0.2.
For DFSG the value was not above 0.2; for RKSY, 0.366.
With RMSR the figure was not above 0.2.
With NHHN the figure was not above 0.2.
As for WADR, the “one-hybrid fitness for binding parS DNA” value was not above 0.2.
Consider REQN, for which the “one-hybrid fitness for binding parS DNA” value was not above 0.2.
With AVAR the figure was not above 0.2; with GWDC, not above 0.2; with RDVW, not above 0.2.
For SSNE the value was not above 0.2; for RTSG, 1; for RISG, 1.01.
With RESG the figure was 0.217.
As for RSSK, the “one-hybrid fitness for binding parS DNA” value is not above 0.2.
For RTSQ the value was not above 0.2; for RPSG, not above 0.2; for RSSG, 0.993.
With RISY the figure was 0.477.
With RISK the figure was not above 0.2; with RCSG, 0.997; with RTSY, 0.489.
In the case of RDSG, the “one-hybrid fitness for binding parS DNA” value is not above 0.2.
As for EQLF, the “one-hybrid fitness for binding parS DNA” value is not above 0.2.
For KYRN the value was not above 0.2.
For QKYR the value was not above 0.2.
On to DTLV, for which the “one-hybrid fitness for binding parS DNA” value is not above 0.2.
PHRR: the “one-hybrid fitness for binding parS DNA” value is not above 0.2.
